High-throughput results as filed in PubChem BioAssay.
IL-1B inflam inh: qHTS for Inhibitors of Inflammasome Signaling: IL-1-beta AlphaLISA Primary Screen. activity change, % at 57.5 µM. 360,000 compounds, 4.7% hits. AID 743279, 2014. THP-1 LPS/ATP IL-1B secretion, AlphaLISA, 16 h; hits give low values; in the data active means activity change below about -50%; inconclusive means mostly about -30% to -49%; further: on the % scale 0 is the no-effect control and ±100 the full control effect
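THP-1 cells pretreated 1 hr with compounds (up to 57.5 uM final), then stimulated with LPS (250 ng/mL final) plus ATP (1.25 mM final); secreted IL-1B measured by AlphaLISA after 16 hr, decreased signal indicating inhibition.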
ClpP mod: qHTS Assay for Activators of ClpP. ATP-dependent Clp protease proteolytic subunit (Bacillus subtilis (strain 168)), P80244. purified B. subtilis ClpP, FRET peptide cleavage, 20 min. Potency, µM (series often up to 57.5 µM), inactives show at the highest dose activity change, negative = active. 340,000 compounds, 1.9% hits. AID 651965, 2013; active means well fitted falling curve with a large enough effect; inconclusive means small, poorly fitted or top-dose-only effect; inactive means no such curve, though single readings can be large or run the other way; further: potency means the concentration at half of the fitted maximal effect; the source files actives as falling curves though it sought activators and does not explain the sign; nearly all actives have a fitted effect of over 65% in size
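FRET quenching reversal measured ClpP activation: 10 microg/mL B. subtilis ClpP at pH 8 with the FRET-FV decapeptide, read at 430 nm after 320 nm excitation. The 20-min minus 0-min signal was scaled between DMSO/no-enzyme wells and ADEP (5.8 microM final).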
TDP1 cell CPT: qHTS for Inhibitors of human tyrosyl-DNA phosphodiesterase 1 (TDP1): qHTS in cells in presence of CPT. chicken DT40 Tdp1-/-;hTDP1 cells + 20 nM CPT, ATP luminescence, 48 h. Potency, µM (doses to about 46.2 µM), inactives show top-dose activity change, negative = growth inhibition, usual class: inhibitors. 420,000 compounds, 12% hits. AID 686979, 2013; further: potency means the concentration at half of the fitted maximal effect; on the % scale 0 is the no-effect control and ±100 the full control effect; nearly all actives have a fitted effect of over 55% in size
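Cell growth measured by CellTiter-Glo luminescence after a minimum 48 h, 37 C compound exposure with 20 nM CPT in Tdp1-knockout DT40 cells stably expressing hTDP1, seeded 400/well; qHTS titration format.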
TDP1 cell noCPT: qHTS for Inhibitors of human tyrosyl-DNA phosphodiesterase 1 (TDP1): qHTS in cells in absence of CPT; 420,000 compounds, 15% hits; Potency, µM (top dose mostly 46.2 µM), for inactives: top-dose activity change, negative = growth inhibition, usual class: inhibitors; DT40 Tdp1-/- hTDP1 cells, no CPT, ATP luminescence, 48 h; further: potency means the concentration at half of the fitted maximal effect; on the % scale 0 is the no-effect control and ±100 the full control effect; nearly all actives have a fitted effect of over 55% in size
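Camptothecin absent (DMSO only). Human TDP1-complemented DT40 knockout cells, 400 cells/well, 37 °C for minimum 48 hr; ATP measured via CellTiter-Glo, 30 min dark incubation, luminescence.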
D3 antag: qHTS of D3 Dopamine Receptor Antagonist: qHTS; D3R cells, DiscoveRx beta-arrestin luminescence, antagonist mode; hits give low values; max response, negative = inhibition, %; AID 652054, 2013; 360,000 compounds, 2.5% hits; in the data active means max response below about -50%; inconclusive means no clear call, values can overlap the other calls; further: on the % scale 0 is the no-effect control and ±100 the full control effect
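Cells plated overnight at 1500 cells/well, then exposed to library compounds with dopamine controls for 90 minutes at 37 degrees C. DiscoveRx reagent added for 30–60 minutes at room temperature; luminescence read, quantitative HTS format.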
D3 ag: qHTS of D3 Dopamine Receptor Agonist: qHTS; D(3) dopamine receptor (Homo sapiens), P35462; AID 652048, 2013; D3R DiscoveRx beta-arrestin cells, luminescence, 90 min; max activation, %; 410,000 compounds, 0.58% hits; in the data active means max activation above about 30%; further: 0% is about no effect
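Agonist-mode cell screen: cells plated at 1500/well and incubated overnight at 37 °C, then exposed to library compounds for 90 min at 37 °C. Detection reagent was added for 30–60 min at room temperature, and luminescence was read.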
* = called active by the depositor; ? = inconclusive; . = no result given. Only some compounds are listed: those with a hit (about 21% of all), similar ones and a draw of the others. Unless noted, the call rests on the fitted dose curve; in most records, active means well fitted inhibition curve with a large enough effect; inconclusive means small, poorly fitted or top-dose-only effect; inactive means flat fitted curve, though single readings scatter.

SMILES	IL-1B inflam inh	ClpP mod	TDP1 cell CPT	TDP1 cell noCPT	D3 antag	D3 ag
CCOc1ccc(-n2c(=O)c3c4c(sc3n(Cc3cccc(Cl)c3)c2=O)CCCC4)cc1	.	-0.7%	-17.4%	-6.2%	.	1.8
C=CCn1cc(CN2CCC(C(=O)Nc3ccc(Oc4cccnc4)cc3)CC2)c(C)n1	10.8	-0.1%	-9.5%	-12.9%	13.0	1.6
CN(C)c1ccc(CNC(=O)C2(C)Cc3c(-c4ccc5c(c4)OCO5)ccnc3O2)cc1 (stereo not drawn)	0.0	4.4%	4.61µM*	3.66µM*	0.0	-11.6
COc1ccc(-c2c(-c3ccc(O)cc3O)n[nH]c2C(F)(F)F)cc1	-4.3	-5.5%	?	-24.6%	-12.4	-1.1
CCOCCn1ccc2c(OCC(=O)Nc3ccc(OC)cc3OC)cccc2c1=O	0.1	-11.5%	-22.9%	?	26.5	-9.2
Cc1cc(C(=O)Nc2cccc(NC(=O)c3ccco3)c2)ccc1[N+](=O)[O-]	-79.0*	0.9%	?	?	12.3	7.6
O=C(Cc1ccccc1)NCC(=O)OCc1cccc([N+](=O)[O-])c1	30.9	1.6%	-3.6%	13.0%	-4.0	4.4
C=CCN(CC(=O)Nc1cccnc1)S(=O)(=O)c1ccc(Cl)cc1	-0.4	.	-21.0%	-17.9%	-14.5	-9.0
CC(OC(=O)/C=C/c1ccccc1Cl)C(=O)NC1CCCCC1C (stereo not drawn)	-7.3	-5.2%	-23.0%	2.0%	-1.6	-13.7
NC(=O)c1nsc(C(=O)N(c2ccc(F)cc2)C(C(=O)NC2CCCC2)c2ccncc2)c1N (stereo not drawn)	1.7	.	0.7%	-11.5%	-4.2	-6.4
Cc1ccccc1N1CCN(C(=O)c2ccc(Oc3ccc(C(F)(F)F)cn3)cc2)CC1	-73.1*	-0.8%	8.91µM*	12.6µM*	13.3	-15.8
COc1ccc(-c2nc3cnc(Nc4ccccc4)nc3n(CCC#N)c2=O)cc1	.	.	1.2%	1.8%	.	.
CC(C)(C)OC(=O)NCCCCCNC(=O)c1nc[nH]c1C(=O)N1CCc2ccccc2C1	10.2	1.2%	?	?	79.6	38.3*
CCCCN1CC(COCc2ccccc2)Oc2cccc(NCc3ccc(OC)cc3)c2S1(=O)=O (stereo not drawn)	33.9	4.9%	?	?	13.2	5.3
CC(C)N(Cc1ccccc1)C(=O)Cn1ncc2c3ccccc3n(Cc3ccccc3)c2c1=O	.	?	?	18.4µM*	.	0.2
CCSc1nnc(SCC(=O)Nc2cc(C)on2)s1	10.8	-1.6%	1.8%	6.8%	-3.3	3.9
O=C(OCC(=O)N1CCC(Cc2ccccc2)CC1)c1ccccc1NCCO	-4.8	.	?	?	-4.0	-2.8
COc1ccc(-c2nc3c(C#N)c[nH]n3c2NC2CCCC2)c(OC)c1	.	-2.5%	11.6µM*	?	.	-2.8
O=C(CCc1nc(-c2ccccc2)c(-c2ccccc2)o1)OCc1ccc(Br)cc1	2.7	28.2µM*	-24.2%	-9.3%	-11.1	-15.8
O=C(Nc1ccc(-c2csc(Nc3ccccc3)n2)cc1)c1ccccc1	35.1	15.0%	25.9µM*	20.6µM*	-10.0	-18.8
CCOc1ccc(CCNc2ncnc3onc(-c4ccc(F)cc4)c23)cc1OCC	.	-0.6%	?	23.1µM*	.	5.4
CC(=O)c1ccc(S(=O)(=O)N2CCN(c3nc(-c4cccs4)nc4ccccc34)CC2)cc1	.	-9.4%	-30.0%	?	.	.
COC(=O)/C=C/c1cnc[nH]1	12.3	0.1%	?	-6.8%	?	-9.9
CCN(C(=O)c1cn(C)c(=O)c2ccccc12)c1ccccc1F	35.7	-1.5%	-1.1%	-1.3%	15.6	3.9
CCOc1ncccc1C(=O)OCC(=O)Nc1ccc(C)c(S(=O)(=O)N(C)C)c1	-2.4	.	-21.0%	-27.8%	8.2	3.9
SMILES	IL-1B inflam inh	ClpP mod	TDP1 cell CPT	TDP1 cell noCPT	D3 antag	D3 ag
CCN(CC)CCn1nc(C)nc1-c1ccccc1O	0.0	-4.9%	-7.2%	-8.1%	-18.5	-22.8
COc1ccc(CCNC(=O)C2CC(=O)N(C3CCCCC3)C2)cc1OC (stereo not drawn)	5.4	0.7%	16.3%	0.1%	20.0	1.5
CCOc1ccc(C2C(C(=O)Nc3ccc(C)cc3C)=C(C)Nc3c(C(=O)Nc4ccc(C)cc4)cnn32)cc1OC (stereo not drawn)	.	-0.4%	-12.9%	-6.4%	.	5.5
O=[N+]([O-])c1ccc(Sc2cccc[n+]2[O-])c2nonc12	-98.0*	1.8%	0.0058µM*	0.0206µM*	-116.0*	-59.9
COc1ccc(CCNC(=O)Cc2nn(C)c(=O)c3ccccc23)cc1OC	22.1	1.7%	?	?	23.9	10.5
C(=C\c1ccccc1)/CSc1nnc(-c2ccccc2)n1Cc1ccco1	43.1	1.1%	5.17µM*	4.61µM*	16.8	0.2
CCN(CC)S(=O)(=O)c1cccc(C(=O)NC(C(=O)NNC(=O)c2ccccc2F)C(C)C)c1 (stereo not drawn)	0.0	-2.2%	?	?	10.4	-1.3
Cc1cccc(C(=O)NCc2nnc(SCC(=O)NC3=NCCS3)n2C)c1	-10.0	.	?	16.4µM*	-8.6	4.2
CCCCN(CC)S(=O)(=O)c1ccc(C(=O)N=c2sc3cc(NC(C)=O)ccc3n2C)cc1	-6.5	30.3%	8.2µM*	16.4µM*	-6.7	27.5
COc1c(C)cc(Br)cc1C(=O)Nc1ccc(C)cc1[N+](=O)[O-]	-6.5	-2.3%	?	13µM*	-13.5	-4.1
COc1cc2c(cc1OC)-c1cc(Nc3cccc(F)c3)nc(=O)n1CC2	-25.7	-18.8%	4.4%	?	0.0	-11.7
COc1ccccc1-c1c(-c2ccc(O)cc2O)n[nH]c1C(F)(F)F	36.1	-7.2%	5.8µM*	2.31µM*	18.1	1.1
Cc1ccc(S(=O)(=O)N2CCC(C(=O)N3CCCC3C(=O)N[C@@H](CC(C)C)C(=O)NCC(N)=O)CC2)cc1 (stereo partly drawn)	-1.3	-1.6%	-0.5%	12.4%	27.0	8.1
